# ELG1 DNA repair – qHTS screen for small molecules that inhibit ELG1-dependent DNA repair in human embryonic kidney (HEK293T) cells expressing luciferase-tagged ELG1; hit rate 2.3% among 330,000; HEK293T ELG1-luciferase reporter, luminescence, 16 h; DNA damage induced by 5-fluorouridine; Potency, µM (doses to about 46.1 µM), inactives show at the top dose activity change, negative = inhibition, usual class: inhibitors; note: potency is the fitted concentration of half-maximal effect; nearly all actives have a fitted effect of over 55% in size
#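 Quantitative HTS, concentration-response format. 2,000 cells/well co-treated with 5-fluorouridine and compound, 16 hr in 5% CO2 at 37 °C; ONE-Glo luminescence read after 30 min.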
# RORgamma inh – qHTS for inhibitors of ROR gamma transcriptional activity | Drosophila S2 Gal4-RORgamma UAS-luciferase reporter, 20 h | hit rate 5.4% among 310,000 | Potency, µM (series often up to 53.6 µM), inactives show top-dose activity change, negative = inhibition, usual class: inhibitors; note: potency is the fitted concentration of half-maximal effect; nearly all actives have a fitted effect of over 60% in size
# Target sequence (P51450 whole entry, looked up, the tested form may be a part): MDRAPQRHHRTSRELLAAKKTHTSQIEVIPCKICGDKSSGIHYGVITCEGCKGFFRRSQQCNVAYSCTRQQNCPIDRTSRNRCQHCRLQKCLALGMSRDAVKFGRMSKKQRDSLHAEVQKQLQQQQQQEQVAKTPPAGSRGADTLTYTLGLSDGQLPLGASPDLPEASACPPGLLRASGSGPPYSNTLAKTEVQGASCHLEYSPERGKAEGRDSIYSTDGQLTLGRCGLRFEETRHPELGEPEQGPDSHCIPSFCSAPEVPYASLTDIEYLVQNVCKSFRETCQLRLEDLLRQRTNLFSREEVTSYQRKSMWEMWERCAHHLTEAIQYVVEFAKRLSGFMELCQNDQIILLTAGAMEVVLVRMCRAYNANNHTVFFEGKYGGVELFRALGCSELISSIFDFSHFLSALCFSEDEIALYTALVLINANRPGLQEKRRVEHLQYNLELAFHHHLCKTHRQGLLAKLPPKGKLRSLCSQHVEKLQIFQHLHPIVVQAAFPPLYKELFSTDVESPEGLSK
#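 Drosophila Schneider cells stably carrying a metallothionein-driven Gal4 DBD–ROR gamma fusion and a UAS-Photinus luciferase reporter were exposed to compound for 1 hr, then induced with copper sulfate (700 uM final) for 20 hr at ambient temperature before luminescence reading.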
# B2AR arrestin – qHTS assay of beta-arrestin-biased ligands of beta2-adrenergic receptor | Beta-2 adrenergic receptor (Homo sapiens), P07550 | beta-arrestin recruitment to beta2AR, cell-based reporter | Potency, µM (titrated, usually from 46.1 µM), without a hit: at the top dose activation, usual class: activators | hit rate 0.02% among 330,000 | AID 492947, 2010;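 note: potency is the fitted concentration of half-maximal effect; 0% = DMSO controls and full agonism = EC100 isoproterenol or metaproterenol; nearly all actives have a fitted effect of over 65% in size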
# VP16 counter – VP16 counterscreen qHTS for inhibitors of ROR gamma transcriptional activity; Drosophila S2 Gal4-VP16 UAS-luciferase, luminescence, 20 h; Potency, µM (doses to about 53.6 µM), for inactives: at the highest dose activity, negative = inhibition, most hits filed as inhibitors; hit rate 3.5% among 310,000;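 note: Gal4-VP16 expression switched on by copper sulfate through the metallothionein promoter; potency is the fitted concentration of half-maximal effect; nearly all actives have a fitted effect of over 50% in size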
# TSHR antag – Antagonists of the Thyroid Stimulating Hormone Receptor: HTS campaign; activity change, negative = inhibition, % at 11.5 µM; hit rate 0.2% among 330,000; TSHR-expressing cells, TSH-stimulated cAMP HTRF, 2 h; hits give low values; Thyrotropin receptor (Homo sapiens), P16473;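 active = activity change below a set negative limit, meaning inhibition stronger than a set level, cut at about -70% in these data; inconclusive = activity change between two set negative limits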
#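 TSHR-expressing cells were treated with compounds, then stimulated with TSH at EC80 (4nM final) for 2 hours at 37 deg C. Cellular cAMP was measured by HTRF competition between lysate cAMP and cAMP-d2 for a cryptate-labelled anti-cAMP antibody.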
# Starred values were filed as active, the others as inactive; ? = inconclusive; . = no result given; [ ] = remark or other dose. An excerpt weighted towards active compounds, which were near 7.5% of everything screened. Unless noted, calls come from the whole dose curve; as a rule, active = well fitted curve in the direction sought with a large enough effect; inconclusive = small, poorly fitted or top-dose-only effect, or another doubt; inactive = no such curve, though single readings can be large; an effect the other way counts as inactive or inconclusive. Unless noted, % is set by controls: 0 for no effect and ±100 for the full control effect.
SMILES,ELG1 DNA repair,RORgamma inh,B2AR arrestin,VP16 counter,TSHR antag
COc1cccc(/C=C2/SC(=S)N(CCC(=O)N3CCOCC3)C2=O)c1,-22%,?,0%,?,1
CC(=O)Nc1ccc(S(=O)(=O)NC2=C(N3CCN(c4ccc(F)cc4)CC3)C(=O)c3ccccc3C2=O)cc1,8.2µM*,-40%,0%,-10%,-29
O=C(Nc1nc(-c2ccc(S(=O)(=O)N3CCCCCC3)cc2)cs1)c1ccccc1,7.3µM*,9%,0%,-3%,?
Cc1nn(Cc2ccc(C(=O)N3CCN(C(=O)c4ccco4)CC3)o2)c(C)c1[N+](=O)[O-],9%,6%,0%,1%,3
CC(=O)c1ccc(N2CCN(C(=O)C3CCN(S(=O)(=O)Cc4ccccc4)CC3)CC2)cc1,18µM*,35%,0%,-22%,-5
CCOc1cc(/C=C2\SC(=O)N(c3ccc(O)cc3)C2=O)ccc1O,-25%,-15%,3%,-7%,-9
O=C(CS(=O)c1ccc(C(F)(F)F)cc1[N+](=O)[O-])Oc1ccccc1 (centres undefined),?,-15%,0%,0%,-71*
COc1ccc2nc(NNC(=O)c3cc(=O)c4ccccc4o3)sc2c1,16%,8.9µM*,-1%,?,7
COc1ccc(-c2csc(Nc3ccccc3)[n+]2CC(O)c2ccc([N+](=O)[O-])cc2)cc1 (centres undefined),21µM*,112%,-1%,6%,-16
COc1ccccc1NC(=S)NC(=O)/C=C/c1cccs1,11%,4.5µM*,4%,11µM*,-12
O=C(N/N=C/C=C\c1ccccc1[N+](=O)[O-])c1cccnc1,1%,10µM*,0%,?,3
Nc1sc2c(c1C(=O)c1ccc(Cl)cc1)CCCC2,.,19%,.,0%,.
O=C(N[C@@H](Cc1ccccc1)C(=O)OCc1ccccc1)c1nc[nH]c1C(=O)N1CCNCC1,18%,.,0%,.,-11
COc1cc(/C=N/N=C(/N)c2nonc2N)cc(Br)c1OCc1cccc(C)c1,-4%,-33%,0%,-12%,-31
CCOC(=O)C12CC1/C(=N/O)c1ccccc1O2 (centres undefined),.,.,.,.,-10
O=C(O)c1ccc(/C=N/NC(=S)NCCN2CCOCC2)cc1,-9%,-45%,0%,4%,22
Cc1ccccc1C(=O)Nc1nnc(-c2cccnc2)o1,5%,3.2µM*,0%,5µM*,-5
COC(=O)NC(/C(C(=O)OC)=C(\C)NCc1ccccc1)c1cccc(C)c1 (centres undefined),.,-11%[10 µM],.,-14%[10 µM],.
Cc1ccc(/C=N/NC(=O)CNC(=O)COc2ccccc2)cc1,1%,10%,-1%,2%,5
CC(=O)NC(c1ccc(C)cc1)c1cc([N+](=O)[O-])c2cccnc2c1O (centres undefined),?,2.8µM*,-1%,4µM*,-4
COc1ccc(C(=O)NC(=S)NNC(=O)c2ccc(NC(=O)C(C)C)cc2)cc1,0%,?,1%,16µM*,2
Cc1ccccc1C(=O)N1CCN(c2ccc(NC(=O)c3ccc([N+](=O)[O-])o3)cc2)CC1,?,-28%,0%,?,-17
C/C(O)=C(\C#N)c1nc2ccccc2[nH]1,-6%,?,0%,14µM*,4
CCCNC(=O)CCc1c(C)nc2nc(-c3cc(OC)cc(OC)c3)nn2c1C,?,22%,-1%,-1%,-3
CCc1cc2c(COC(=O)c3cccc(NS(C)(=O)=O)c3)cc(=O)oc2cc1O,?,-4%,0%,-9%,-22
SMILES,ELG1 DNA repair,RORgamma inh,B2AR arrestin,VP16 counter,TSHR antag
CC1=NN(C(N)=S)C(=O)C1N=Nc1c(C)cc(C)cc1C (centres undefined),27%,0.5µM*,?,1.8µM*,9
COc1cc2c(cc1OC)[C@@H]1O[C@](CCCCN3C(=O)c4ccccc4C3=O)(C2)Oc2cc(C)n(-c3ccccc3)c(=O)c21,.,30%[10 µM],0%[9.22 µM],-9%[10 µM],.
COc1cc(CNn2c(C)n[nH]c2=S)cc(Cl)c1OCc1ccc(F)cc1,?,?,0%,?,-14
COc1ccc(-c2oc3c(CC=C(C)C)c(O[C@H]4OC(CO)C(O)C(O)C4O)cc(O)c3c(=O)c2O[C@@H]2OC(C)C(O)C(O)C2O)cc1 (some centres undefined),.,-9%,.,-22%,.
COc1ccc(/C=C/C(=O)NC(C)CCc2ccccc2)cc1OC (centres undefined),?,31%,0%,-11%,5
O=C(Nc1cccc(F)c1)N1CCC2(CC1)CCN(C(=O)c1cc(C(F)(F)F)cc(C(F)(F)F)c1)CC2,.,6%,.,-15%,.
Cc1cccc(C2CC3(CC(C)(C)NC(=S)N3)Oc3cc(O)ccc32)c1 (centres undefined),?,10µM*,-1%,-17%,3
Cc1ccsc1/C=N/n1c(-c2cccnc2)n[nH]c1=S,-1%,11µM*,0%,-19%,-4
COC(=O)c1ccc(NC(=O)c2nc(S(=O)(=O)Cc3cccc(C)c3)ncc2Cl)cc1,16µM*,6.3µM*,0%,4.5µM*,?
Cc1cc2nc(CSc3ccc(Cl)cc3)cc(=O)n2[nH]1,?,11µM*,0%,?,-4
CSCCC(NC(=O)c1ccco1)C(=O)N(C)CC(=O)Nc1ccccc1Br (centres undefined),12%,.,0%,.,-3
CC(=O)NCCNc1cc(-c2ccccc2C)ncn1,.,0%,.,-3%,.
O=C(c1cc(-c2ccc(Cl)cc2)n(-c2cc(Cl)ccc2Cl)n1)N1CCOCC1,?,?,0%,?,14
CC(NC(=O)CSc1nc(C2CC2)n(-c2ccccc2)n1)c1ccco1 (centres undefined),-15%,.,0%,.,-5
Cc1ccc(CC(=O)Nc2nc3ccccc3[nH]2)cc1C,-1%,3.2µM*,0%,-27%,-4
O=C(CCCN1C(=O)/C(=C\c2cccs2)SC1=S)Nc1ccc(C(=O)O)cc1,10%,8%,0%,-12%,-12
O=C(Cc1c(O)c2ccccc2oc1=O)c1ccc(C(F)(F)F)cc1,?,4%,-1%,3%,4
CN(Cc1ccccc1F)C(=O)CN1C(=O)NC2(CCc3ccccc32)C1=O (centres undefined),3%,.,-1%,.,5
Cc1c(C(=O)Nc2nc3ccccc3[nH]2)oc2c(Cl)cccc12,?,10%,-2%,6.3µM*,-3

# Compound activity as filed in PubChem BioAssay.
